NADH coupling: inhibitors of PK/LDH coupling enzymes, profiling panel, artefact control, biochemical, MLSMR library. AID 774, 2007. coupled PK/LDH NADH assays, four targets. 65,000 tested, 0.02% active. IC50, µM (highest dose often 10 µM), inactives show top-dose inhibition;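 active means single-dose screening hits from any of four coupled enzyme assays that gave an IC50 when retested across doses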;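 further: the DPM-DC format reads NADH fluorescence rather than 340 nm absorbance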
Abs 340nm: compound light absorbance at 340 nm, profiling panel, artefact control, biochemical, MLSMR library, data from PS, PMK, MK assays | AID 708, 2007 | compound absorbance at 340 nm, fold over control | fold change at 10 µM | 65,000 tested, under 10 active;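 active means at 10 µM dose, initial 340 nm absorbance at least 2 fold that of control wells; inactive means change under 2 fold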;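 further: initial absorbance extrapolated from kinetic A340 decline of NADH oxidation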
Autofluor 339: intrinsic fluorescence of library compounds, ex339/em460 – biochemical, MLSMR library, data from DPM-DC assay, artefact control, profiling panel; compound autofluorescence, ex339/em460 nm, NADH buffer; hits give high values; 1 = no-compound wells, NADH background; fluorescence fold increase at 10 µM; 65,000 tested, 5.5% active; AID 709, 2007;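 active means at 10 µM, mean starting fluorescence two-fold or more over control wells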;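 further: signal is the first read of a kinetic run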
MK inhibit: S. pneumoniae MK inhibitors, primary screen, biochemical, PK/LDH-coupled NADH absorbance | mevalonate kinase [Streptococcus pneumoniae D39] | purified MK, PK/LDH-coupled NADH absorbance 340 nm | inhibition, % at 10 µM | 65,000 tested, 0.48% active | AID 555, 2006;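 active means ranked among the strongest by inhibition in the single 10 µM screen, a fixed top-ranked set picked for dose follow-up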
DPM-DC inhibit: S. pneumoniae DPM-DC inhibitors, primary screen, biochemical, PK/LDH-coupled NADH fluorescence; diphosphomevalonate decarboxylase (Streptococcus pneumoniae D39); purified DPM-DC; calls only at 10 µM; 65,000 tested, 0.49% active; AID 556, 2006;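 active means the 320 compounds with the highest percent inhibition in the single-dose primary screen, excluding strongly autofluorescent ones, cut at about 32% in these data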;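 further: kinetic rate of NADH fluorescence loss reporting ADP formed by the decarboxylase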
Spn PMK inh: S. pneumoniae PMK inhibitors, primary screen, biochemical, mevalonate pathway, pilot trial included | phosphomevalonate kinase (Streptococcus pneumoniae D39) | purified PMK, PK/LDH-coupled NADH absorbance 340 nm | inhibition, % at 10 µM | 65,000 tested, 0.49% active;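 active means top-ranked compounds by inhibition in the single 10 µM screen, taking a fixed number of the strongest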;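 further: 0% = full reaction with DMSO carrier and 100% = background rate without enzyme reaction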
An asterisk follows results filed as active; i = inactive; . = not tested or not shown. Most compounds without a hit are left out; they make up all but 6.8% or so of the library.

SMILES	NADH coupling	Abs 340nm	Autofluor 339	MK inhibit	DPM-DC inhibit	Spn PMK inh
CCCn1nc(NC(=O)c2cccs2)c2cc3cc(OC)ccc3nc21	4%	1	2*	10	.	16
N#Cc1nc(-c2ccc(OCc3ccccc3)cc2)oc1NCc1cccnc1	10%	1	1.8	10	i	13
N#Cc1c(N)c(C#N)c(-c2ccc(O)cc2)c2c1CCCC2	3%	1	2.9*	8	i	2
O=c1n(Cc2ccccc2)c2cc(Cl)cnc2n1Cc1ccccc1	4%	1	2.8*	6	i	0
O=C(Nc1sc2c(c1C(=O)NC1CCCCC1)CCC2)c1ccco1	11%	1.1	3.6*	12	.	9
COC(=O)c1[nH]c2cccc(OC)c2c1NC(=O)CCN1CCC(C(N)=O)CC1	15%	1	2.9*	7	i	15
O=C(NCc1ccccc1Cl)c1cnn2cccnc12	10%	1.1	2.2*	8	i	9
O=C1Nc2ccccc2C12Nc1ccccc1-c1nc3ccccc3n12 (configuration not stated)	2%	1.1	1.3	2	i	5
COc1cc(CNc2ccc3[nH]c(=O)[nH]c3c2)cc(Cl)c1OCC(=O)NC(C)(C)C	11%	1.1	3*	2	i	4
O=c1cc(Cn2ccnc2)c2cc3c(cc2o1)CCC3	12%	1	2.2*	10	i	13
CCN(CC)CCN1C(=O)c2ccccc2NC1c1cc(OC)c(OC)c(OC)c1 (configuration not stated)	2%	1	2.3*	1	.	2
OC(CNCCc1ccccc1)c1ccccc1 (configuration not stated)	1%	0.99	1.1	0	i	11
COC(=O)c1[nH]c2ccc(C)cc2c1NC(=O)CN1CCN(c2ccc(F)cc2)CC1	9%	1	2.2*	8	i	8
Cc1cc(C)c2[nH]c(=O)c(C(c3nnnn3C(C)(C)C)N3CCN(C(=O)c4ccco4)CC3)cc2c1 (configuration not stated)	15%	1.1	2.4*	15	i	1
COc1ccc(S(=O)(=O)N2CCN(C(=O)CCC3CCCC3)CC2)cc1	7%	1	1.1	7	i	6
CCOC(=O)N1CCN(c2nc3ccccc3nc2C(C#N)S(=O)(=O)c2ccc(C)cc2)CC1 (configuration not stated)	9%	1.1	1.3	7	i	14
Cc1oc2c(C)c3oc(=O)c4c(c3cc2c1C)CCC4	4%	1.1	1.7	5	i	6
O=c1[nH]c2cc(Cl)cc(Cl)c2[nH]c1=O	13%	1	2.5*	8	i	12
Cc1c(CCC(=O)O)c(=O)oc2cc(O)ccc12	0%	1.1	2.1*	0	.	0
COc1ccc(Cn2c(N)c(C#N)c3nc4ccccc4nc32)cc1OC	2%	1	1.9	0	.	9
COc1ccccc1-c1ccc(=O)n(CC(=O)NC(C)(C)C)n1	4%	1	1.1	2	i	9
Cc1cc2c(cc(C(=O)NCc3cccnc3)n2Cc2ccc(Cl)cc2)o1	3%	1	1.1	6	i	12
COc1ccc(NC(=O)c2ccccc2NC(=O)C2CCCO2)cc1 (configuration not stated)	1%	1	1.1	2	i	2
O=C(NCCC1=CCCCC1)C1CCN(S(=O)(=O)c2cccc3cccnc23)CC1	7%	0.97	1	2	i	1
Cc1ccc(N(CC(=O)N2CCN(C3CCCCC3)CC2)S(=O)(=O)c2cccnc2)cc1	4%	1	1	1	i	10
SMILES	NADH coupling	Abs 340nm	Autofluor 339	MK inhibit	DPM-DC inhibit	Spn PMK inh
Cc1cccn2c(=O)c3cc(C(=O)NC4CCS(=O)(=O)C4)sc3nc12 (configuration not stated)	6%	1.1	2.1*	3	.	9
CCn1c(=O)cc(SCC(=O)Nc2ccccc2N2CCN(C)CC2)c2ccccc21	5%	1	1.2	0	i	15
CN(C)S(=O)(=O)c1cccc(-c2cn3ccccc3n2)c1	2%	1	1.8	0	i	6
COCc1cc(C)nc(NC2CCCCC2)c1C#N	4%	1.1	3.7*	1	.	6
Cc1cccc(N(CC(=O)N2CCCC2)S(=O)(=O)c2ccccc2)c1	7%	0.97	1.1	9	i	11
CCCCNC(=O)c1ccc(NC(=O)C2CCCO2)cc1 (configuration not stated)	4%	1.1	1.1	12	i	0
COc1ccc(-c2c(NC(C)=O)n(C)c3ccccc3c2=O)cc1	10%	1.1	3.8*	9	.	11
COc1cc(Cn2c(N)c(C#N)c3nc4ccccc4nc32)cc(OC)c1	3%	1	3.9*	6	.	0
COC(=O)C1=CN(C)C=C(C(=O)OC)C1c1ccc(O)c(OC)c1	8%	1	1.4	6	i	2
O=C(O)c1ccccc1S	4%	0.97	1	5	i	3
Cc1ccc2cc3cc(C(=O)N4CCN(C(=O)c5ccco5)CC4)sc3nc2c1	9%	1.1	1.7	0	i	20
CCn1c2ccccc2c2cc(C3C(C#N)=C(C)NC(C)=C3C#N)ccc21	6%	1	4.8*	5	.	7
CCOc1ccccc1NC(=O)Cn1cnc2c(cnn2-c2ccc(C)c(C)c2)c1=O	6%	0.96	1.6	4	i	13
N=c1c(C(=O)NCc2ccco2)cc2c(=O)n3ccccc3nc2n1Cc1ccccc1	17%	1	2.4*	12	i	16
CC1CN(C(=O)c2cc3c(s2)CCC3)CC(C)O1 (configuration not stated)	3%	1	1.1	1	i	7
N#Cc1c(C(F)(F)F)cc(-c2ccco2)nc1SCc1ccccn1	2%	1	2.1*	4	.	0
CC(=O)NC(C)C(=O)OCC(=O)Nc1ccc(Br)cc1 (configuration not stated)	1%	1.1	1	1	i	8
Cc1cc2oc(=O)cc(Cn3ccnc3)c2cc1C	5%	1	1.6	7	i	9
CCCc1ccccc1OCCNC(C)=O	3%	1	1.1	8	i	7
COc1ccc(-n2c(SCc3nnc(-c4ccccc4)o3)nnc2-c2ccccc2)cc1	9%	0.99	1.1	2	i	26*
Nc1ccc(C(=O)OCc2nc3ccccc3[nH]2)cc1	6%	1	1	0	i	16
COc1ccc2oc(=O)c(-c3nc(C)cs3)cc2c1	7%	1	2.2*	13	.	0
CCn1nc(C(=O)N2CCN(Cc3ccc4c(c3)OCO4)CC2)c2ccccc2c1=O	12%	0.99	0.95	8	i	20
